# SRC3 inh = inhibitors of human steroid receptor coactivator 3 (SRC3); inhibition, % at 3.6 µM; Q9Y6Q9; hit rate 0.17% among 360,000; HEK293 GAL4-SRC3 luciferase reporter, luminescence;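 active = inhibition above a per-campaign cutoff, the mean of all compounds plus 3 SD, cut at about 60% in these data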;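 note: 0% = DMSO-treated cells and 100% = gossypol-treated cells at 36 µM; higher means less SRC3-driven luciferase light from the GAL4 reporter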
# NR2F2 inh = inhibitors of human COUP-TFII (NR2F2) | AID 686940 | HEK293T NGFI-A luciferase reporter, luminescence | hit rate 0.7% among 370,000 | P24468 | inhibition, % at 8.6 µM;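 active = inhibition above a per-plate cutoff, mean inhibition of test wells between control levels plus 3 SD, cut at about 38% in these data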;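 note: cells cotransfected with COUP-TFII expression vector driving the NGFI-A reporter; 0% = median of COUP-TF2 test wells and 100% = reporter-only cells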
# Target sequence (P24468 whole entry, looked up): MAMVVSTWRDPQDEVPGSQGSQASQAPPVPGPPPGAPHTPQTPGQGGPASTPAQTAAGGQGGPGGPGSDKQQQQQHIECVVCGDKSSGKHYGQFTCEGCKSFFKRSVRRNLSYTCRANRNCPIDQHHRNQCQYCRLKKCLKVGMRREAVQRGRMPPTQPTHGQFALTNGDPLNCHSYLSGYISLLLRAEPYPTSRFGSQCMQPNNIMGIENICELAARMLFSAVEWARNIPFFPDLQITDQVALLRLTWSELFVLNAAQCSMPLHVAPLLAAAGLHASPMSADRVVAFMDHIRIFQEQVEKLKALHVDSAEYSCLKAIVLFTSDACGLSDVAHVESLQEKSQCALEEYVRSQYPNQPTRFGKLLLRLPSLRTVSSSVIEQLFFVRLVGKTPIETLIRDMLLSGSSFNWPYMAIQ
# Gli-Sufu antag = blocks Gli-Sufu signaling in a luciferase reporter; hit rate 0.74% among 340,000; Sufu-KO-LIGHT fibroblasts, Gli luciferase reporter luminescence; inhibition, % at 5 µM;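 active = inhibition above about 55%, limit read from the data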;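 note: 0% = DMSO-treated cells and 100% = wells with medium but no cells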
# NCOA1 inh = inhibitors of human steroid receptor coactivator 1 (SRC1); inhibition, % at 3.6 µM; hit rate 0.12% among 360,000; AID 588354; HEK293 GAL4-SRC1 luciferase reporter, luminescence;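 active = inhibition above the campaign mean plus 3 SD, with each screening campaign given its own cutoff, cut at about 60% in these data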;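 note: 0% = DMSO treated cells and 100% = gossypol at 36 µM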
# NR5A2 inv ag = suppresses constitutive activity of human LRH-1; O00482; HEK293T StAR-luciferase reporter, LRH-1 transfected, 24 h; inhibition, % at 3.6 µM; hit rate 0.13% among 360,000;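 active = inhibition above the mean inhibition of all tested compounds plus 3 SD, cut at about 73% in these data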;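 note: 0% = DMSO wells and 100% = reporter-only cells lacking LRH-1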
# SRC2 inh = human SRC2 (NCOA2) inhibition; inhibition, % at 9 µM; Q15596; hit rate 0.17% among 370,000; HEK293 GAL4-SRC2 luciferase reporter, luminescence;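 active = inhibition above the mean inhibition of all tested compounds plus 3 SD, set per campaign, cut at about 52% in these data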;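 note: 0% = DMSO treated cells and 100% = cells given Gossypol at 36 µM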
# Gal4-VP16 ctr = inhibits VP16 reporter, flagging COUP-TFII antagonist hits; shares compounds with NR2F2 inh; HEK293 Gal4-VP16 luciferase reporter, luminescence; inhibition, % at 8.5 µM; hit rate 25% among 2,500; in the data active = inhibition above about 13%
# NR2F2 inh conf = COUP-TFII (NR2F2) inhibition, confirmation assay; shares compounds with NR2F2 inh; HEK293 NGFI-A luciferase reporter, luminescence; inhibition, % at 8.5 µM; hit rate 45% among 2,500; AID 687008;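 active = mean inhibition over three repeats above a set limit taken from the earlier primary screen, cut at about 38% in these data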;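 note: 100% = cells given the luciferase reporter alone without the COUP-TF2 vector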
# * hit, by the source's call; · = not tested or not shown. Only some compounds are listed: those with a hit (about 1.3% of all), similar ones and a draw of the others.
SMILES,SRC3 inh,NR2F2 inh,Gli-Sufu antag,NCOA1 inh,NR5A2 inv ag,SRC2 inh,Gal4-VP16 ctr,NR2F2 inh conf
COc1ccc(N/N=C(\C#N)C(N)=O)cc1,11,-6,-1,-1,-4,-8,·,·
Cc1ccc(OCC(=O)Nc2ccncc2)cc1C,-15,20,·,-5,3,-7,·,·
CC(=O)c1cccc(NC(=O)C2Cc3c(-c4ccccc4Oc4ccccc4)ccnc3O2)c1 (stereo not drawn),-5,41*,·,21,35,4,-7,12
N#Cc1ccc(-c2cn(-c3ccccc3)c3[n+]2CCCS3)cc1,6,1,10,-4,-7,1,·,·
CC(C)c1ccc(C(=O)Nc2ccc(CN3CCOCC3)cc2)cc1,16,38*,2,4,4,-17,-38,6
Oc1[nH]c(N=C2N=c3ccccc3=N2)c2ccccc12,-170,-27,53,-320,-59,-87,·,·
COC(=O)c1ccc(Oc2nc(C)cc(Oc3ccccc3)n2)cc1,4,-14,0,5,-11,3,·,·
COC(=O)C1=C(C)N(C)C(=NCc2ccc(OC)cc2)NC1c1ccc(Cl)cc1 (stereo not drawn),·,-17,·,·,·,9,·,·
COc1cc(-c2cnc3c(NC(C)=O)cc(-c4ccc(N5CCN(C)CC5)cc4)cn23)cc(OC)c1OC,14,41*,·,27,-18,13,-15,9
CC(=O)OCC(=O)Nc1ccc([N+](=O)[O-])cc1Cl,-17,-4,-3,5,2,0,·,·
O=C(COc1ccc(Nc2ccccc2)cc1)Nc1ccncc1,-5,48*,1,11,43,14,1,20
COc1cc(C(=O)Oc2cccc(Nc3ncnc4ccccc34)c2)cc(OC)c1OC,21,61*,5,2,22,-1,-4,49*
Cc1cc[n+](Cc2ccc([N+](=O)[O-])cc2)cc1,-3,-14,0,10,-11,1,·,·
COC(=O)C1CN(Cc2cn(Cc3ccc(C)cc3)nn2)CCS(=O)(=O)N1Cc1ccc(F)cc1 (stereo not drawn),·,9,·,·,·,17,·,·
COc1ccc(C=C(C(=O)c2ccccc2)C(=O)c2ccccc2)cc1,-73,-26,·,-109,-91,-14,·,·
CC(C)Nc1ncnc2ccc(Br)cc12,62*,53*,44,66*,47,46,19*,45*
CCn1c(=O)cc(SCC(=O)N2CCOCC2)c2ccccc21,19,-40,24,-17,17,-29,·,·
CCCC1CCC2(CCCN2CCOC(=S)Nc2ccccc2Br)CC1 (stereo not drawn),·,26,·,·,·,·,·,·
CCN(CC)S(=O)(=O)c1ccc(Cl)c(NC(=S)NC(=O)C2CCCC2)c1,-1,44*,15,5,10,21,2,21
Cc1ccc(Cc2c(-c3ccco3)nc3c4ccccc4ccn23)cc1,-1,41*,·,25,38,-18,-107,19
CCOc1ccc(NC(=O)c2ccc(CN3CCc4ccccc4C3)cc2)cc1,7,48*,14,29,13,-12,-30,41*
COc1ccc2c(CC(=O)N3CCN(S(=O)(=O)c4ccc(F)cc4)CC3)coc2c1,-11,-20,9,-12,-7,31,·,·
COC(=O)C1=C(C)N(Cc2ccccc2C(F)(F)F)C(=NCc2cc(OC)c(OC)c(OC)c2)NC1c1ccc(Cl)cc1 (stereo not drawn),·,41*,·,·,·,0,-10,-1
Cc1cccc(N(C(=O)c2csnn2)C(C(=O)NCc2ccccc2)c2cccs2)c1 (stereo not drawn),-29,15,14,9,-14,-12,·,·
Cc1cccc(NS(=O)(=O)c2ccc(NC(=O)N3CCCCC3)cc2)c1,30,48*,13,13,23,20,2,16
SMILES,SRC3 inh,NR2F2 inh,Gli-Sufu antag,NCOA1 inh,NR5A2 inv ag,SRC2 inh,Gal4-VP16 ctr,NR2F2 inh conf
COC(=O)C1CN(Cc2ccc(F)cc2)CCS(=O)(=O)N1Cc1cn(Cc2ccc(C)cc2)nn1 (stereo not drawn),·,7,·,·,·,-5,·,·
COC(=O)[C@]12C[C@H](CC(=O)NCc3cccc4ccccc34)C(=O)N(Cc3ccc(Cl)cc3Cl)C1=C[C@H](COCc1ccccc1)O[C@@H]2C,·,17,·,·,·,4,·,·
O=S1(=O)CCOCC(CO)N1Cc1cccc(Br)c1 (stereo not drawn),·,-11,·,·,·,2,·,·
C=CCn1c(C)c(/C=C/c2cc[n+](C)cc2)c2ccccc21,23,56*,45,1,31,11,7,34
Cn1c2ccccc2c(=O)c2cc(C#CC3(O)CCCCC3)ccc21,19,45*,-2,17,9,6,-67,38*
CCOc1ccc2cc(C(=O)c3ccccc3)c(=O)oc2c1,-31,-31,-31,-70,-51,-17,·,·
Fc1ccccc1-c1csc(-c2cccnc2)n1,-29,-23,31,-20,-18,1,·,·
CC(=O)N[C@@H](C)CCc1ccc(Oc2ccc(OC(C)C)nc2)cc1,·,39*,·,·,·,·,-32,1
Cc1ccc(/C=N/Nc2cn[nH]c(=O)n2)o1,-54,-46,-9,-76,-58,-59,·,·
COC(=O)c1ccc2nc(Nc3nc4c(F)cc(F)cc4s3)sc2c1,60,66*,49,55,62,53*,26*,82*
O=C(Nc1ccc(Cl)c(S(=O)(=O)N2CCOCC2)c1)c1ccc(Cl)nc1,0,44*,10,18,13,-2,3,16
CCCn1nc(C(=O)Nc2ccc3nc(N4CCOCC4)sc3c2)ccc1=O,11,43*,46,1,35,14,10,36
COc1cc(NC(=O)c2ccccc2)c(C)cc1NC(=O)CSc1nnc(COc2ccccc2)n1Cc1ccco1,·,19,·,·,·,0,·,·
NC1=NC2OC(CO)C(O)C2O1 (stereo not drawn),-11,0,·,2,-20,-4,·,·
CCOc1ccc(-c2nnn(CC(=O)NCc3ccco3)n2)cc1,-14,-12,32,-39,-23,-21,·,·
COc1cccc(NC(=O)c2ccc(CN3CCc4ccccc4C3)cc2)c1,-4,54*,28,-6,1,-23,-46,18
NC(CCc1ccccc1)c1csc(NC(=O)Nc2ccccc2Oc2ccccc2)n1 (stereo not drawn),-21,11,·,4,-11,0,·,·
COCC(C)n1c(C)cc(C(=O)COC(=O)c2cccn2C)c1C (stereo not drawn),43,57*,37,30,22,33,-42,50*
CC1CC(C)CN(CCCNS(=O)(=O)c2cc3c(cc2Br)CCN3C(=O)C2CC2)C1 (stereo not drawn),·,3,·,·,·,-13,·,·

# Assay outcomes from PubChem BioAssay.
